# Laboratory results reported in the supplement of paper PMC11732987, “Enantioselective OTUD7B fragment discovery through chemoproteomics screening and high-throughput optimisation” (Communications Chemistry, 2025).
# A number with no mark means an inactive call.
# Assays:
# Experiment in all cases: log2 ratio of Biotin-Ahx-Ub-VS probe labelling (fragment/DMSO); higher = less target engagement (more negative = stronger competition), active = hit call of the paper (q ≤ 0.05, log2 ratio ≤ -1)
# Conditions in all cases: compound concentration: 200 uM; treatment time: 3 h
# [1] = target: T1, OTUD6B (UniProt Q8N6M0)
# T1 sequence (whole entry): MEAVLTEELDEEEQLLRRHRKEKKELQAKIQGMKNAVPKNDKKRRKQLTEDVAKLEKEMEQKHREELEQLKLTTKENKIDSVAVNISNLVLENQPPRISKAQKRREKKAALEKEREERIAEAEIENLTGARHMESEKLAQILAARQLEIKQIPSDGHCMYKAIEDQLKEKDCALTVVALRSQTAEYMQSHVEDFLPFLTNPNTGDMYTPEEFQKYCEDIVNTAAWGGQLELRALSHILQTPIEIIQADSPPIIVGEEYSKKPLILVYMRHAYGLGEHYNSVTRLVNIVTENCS
# In short: (§1)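 Fragment (200 µM) or vehicle was incubated for 3 h with triplicate HEK293T lysate samples of 495 µg, which were then treated with Biotin-Ahx-Ub-VS at 0.5 µM final for 1 h. Labelled DUBs were enriched on NeutrAvidin, digested with LysC and trypsin, and analysed by diaPASEF LC-MS/MS. Values are average log2 fragment/vehicle ratios from an unpaired t-test on global-median-normalised Spectronaut label-free quantities, using proteins with ≥2 unique peptides.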
# [2] = target: T2, OTUD7B (UniProt Q6GQQ9)
# T2 sequence (whole entry): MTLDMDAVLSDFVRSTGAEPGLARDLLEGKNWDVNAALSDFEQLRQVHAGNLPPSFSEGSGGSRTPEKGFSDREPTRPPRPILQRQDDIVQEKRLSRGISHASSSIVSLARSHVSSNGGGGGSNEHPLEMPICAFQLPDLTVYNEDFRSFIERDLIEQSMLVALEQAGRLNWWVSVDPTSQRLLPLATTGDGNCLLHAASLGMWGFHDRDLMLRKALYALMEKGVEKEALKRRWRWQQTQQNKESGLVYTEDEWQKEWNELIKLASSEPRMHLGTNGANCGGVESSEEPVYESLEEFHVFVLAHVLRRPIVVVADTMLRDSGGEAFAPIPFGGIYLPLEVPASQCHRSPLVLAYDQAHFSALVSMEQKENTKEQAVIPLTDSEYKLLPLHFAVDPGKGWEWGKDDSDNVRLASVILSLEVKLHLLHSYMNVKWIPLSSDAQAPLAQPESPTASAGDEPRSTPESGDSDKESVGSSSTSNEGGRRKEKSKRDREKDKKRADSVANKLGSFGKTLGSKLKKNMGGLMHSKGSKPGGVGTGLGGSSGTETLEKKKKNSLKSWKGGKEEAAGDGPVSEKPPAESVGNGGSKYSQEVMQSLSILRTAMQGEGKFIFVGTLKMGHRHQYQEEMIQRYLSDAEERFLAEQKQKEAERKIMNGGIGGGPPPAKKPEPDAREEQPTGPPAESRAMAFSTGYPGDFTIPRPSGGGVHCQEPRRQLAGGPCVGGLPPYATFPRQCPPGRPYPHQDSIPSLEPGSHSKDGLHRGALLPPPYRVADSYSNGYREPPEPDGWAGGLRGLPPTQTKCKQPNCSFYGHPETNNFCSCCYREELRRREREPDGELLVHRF
# In short: as §1
# [3] = target: PRPF8 (UniProt Q6P2Q9)
# In short: as §1
# [4] = target: T3, PSMD7 (UniProt P51665)
# T3 sequence (whole entry): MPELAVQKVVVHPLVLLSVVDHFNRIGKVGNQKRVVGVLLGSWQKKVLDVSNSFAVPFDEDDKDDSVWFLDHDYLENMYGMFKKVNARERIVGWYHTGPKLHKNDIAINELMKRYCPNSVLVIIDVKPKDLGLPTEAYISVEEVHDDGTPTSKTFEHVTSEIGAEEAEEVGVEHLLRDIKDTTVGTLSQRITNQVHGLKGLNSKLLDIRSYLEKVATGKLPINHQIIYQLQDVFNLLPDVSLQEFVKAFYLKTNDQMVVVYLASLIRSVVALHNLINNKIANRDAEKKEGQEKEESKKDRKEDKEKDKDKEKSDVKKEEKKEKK
# In short: as §1
# [5] = target: UCHL1 (UniProt P09936)
# UCHL1, sequence (P09936 whole entry, looked up): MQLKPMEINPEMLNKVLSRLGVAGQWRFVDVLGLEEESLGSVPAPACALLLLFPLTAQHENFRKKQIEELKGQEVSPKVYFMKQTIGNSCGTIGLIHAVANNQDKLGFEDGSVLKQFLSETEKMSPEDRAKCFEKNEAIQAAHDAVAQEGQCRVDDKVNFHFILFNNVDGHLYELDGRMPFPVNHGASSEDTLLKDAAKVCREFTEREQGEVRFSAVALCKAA
# In short: as §1
# [6] = target: T4, UCHL3 (UniProt P15374)
# T4 sequence (whole entry): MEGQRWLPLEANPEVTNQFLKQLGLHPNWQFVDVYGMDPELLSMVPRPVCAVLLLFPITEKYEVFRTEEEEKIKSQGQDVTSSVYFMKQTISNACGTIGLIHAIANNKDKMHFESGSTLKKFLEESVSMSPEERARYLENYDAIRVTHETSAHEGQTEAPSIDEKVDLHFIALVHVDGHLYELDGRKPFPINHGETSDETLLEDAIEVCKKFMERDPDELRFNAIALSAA
# In short: as §1
# [7] = target: T5, UCHL5 (UniProt Q9Y5K5)
# T5 sequence (whole entry): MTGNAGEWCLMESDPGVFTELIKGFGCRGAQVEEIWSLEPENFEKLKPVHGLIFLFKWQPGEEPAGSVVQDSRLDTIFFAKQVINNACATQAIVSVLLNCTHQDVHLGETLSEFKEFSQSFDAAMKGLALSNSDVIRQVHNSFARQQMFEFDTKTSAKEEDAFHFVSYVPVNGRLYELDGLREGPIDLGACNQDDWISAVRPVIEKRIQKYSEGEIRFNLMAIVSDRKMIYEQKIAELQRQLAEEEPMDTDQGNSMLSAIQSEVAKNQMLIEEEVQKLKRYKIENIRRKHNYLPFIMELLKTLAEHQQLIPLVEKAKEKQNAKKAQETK
# In short: as §1
# [8] = target: USP10 (UniProt Q14694)
# USP10, sequence (Q14694 whole entry): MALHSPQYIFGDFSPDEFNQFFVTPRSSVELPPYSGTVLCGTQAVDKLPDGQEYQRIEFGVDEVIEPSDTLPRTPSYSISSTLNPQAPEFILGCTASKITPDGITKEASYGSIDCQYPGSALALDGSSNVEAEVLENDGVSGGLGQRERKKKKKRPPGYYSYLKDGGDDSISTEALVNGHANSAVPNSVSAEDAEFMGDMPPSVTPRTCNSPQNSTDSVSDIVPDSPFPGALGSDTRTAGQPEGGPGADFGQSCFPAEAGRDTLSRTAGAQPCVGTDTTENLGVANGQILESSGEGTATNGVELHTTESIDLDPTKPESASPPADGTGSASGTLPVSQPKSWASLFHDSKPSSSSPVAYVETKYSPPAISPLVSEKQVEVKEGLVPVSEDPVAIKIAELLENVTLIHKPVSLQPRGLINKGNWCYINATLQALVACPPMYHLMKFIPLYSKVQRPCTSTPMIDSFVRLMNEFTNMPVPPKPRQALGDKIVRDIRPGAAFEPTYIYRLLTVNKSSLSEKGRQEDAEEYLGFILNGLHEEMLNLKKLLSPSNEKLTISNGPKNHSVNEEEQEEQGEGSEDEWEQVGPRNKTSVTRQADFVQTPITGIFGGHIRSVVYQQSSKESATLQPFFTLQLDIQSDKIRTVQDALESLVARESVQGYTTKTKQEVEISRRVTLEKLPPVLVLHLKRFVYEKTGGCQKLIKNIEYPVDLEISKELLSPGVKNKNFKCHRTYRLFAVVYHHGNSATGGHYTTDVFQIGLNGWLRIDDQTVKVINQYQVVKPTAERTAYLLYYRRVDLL
# In short: as §1
# [9] = target: T6, USP15 (UniProt Q9Y4E8)
# T6 sequence (whole entry): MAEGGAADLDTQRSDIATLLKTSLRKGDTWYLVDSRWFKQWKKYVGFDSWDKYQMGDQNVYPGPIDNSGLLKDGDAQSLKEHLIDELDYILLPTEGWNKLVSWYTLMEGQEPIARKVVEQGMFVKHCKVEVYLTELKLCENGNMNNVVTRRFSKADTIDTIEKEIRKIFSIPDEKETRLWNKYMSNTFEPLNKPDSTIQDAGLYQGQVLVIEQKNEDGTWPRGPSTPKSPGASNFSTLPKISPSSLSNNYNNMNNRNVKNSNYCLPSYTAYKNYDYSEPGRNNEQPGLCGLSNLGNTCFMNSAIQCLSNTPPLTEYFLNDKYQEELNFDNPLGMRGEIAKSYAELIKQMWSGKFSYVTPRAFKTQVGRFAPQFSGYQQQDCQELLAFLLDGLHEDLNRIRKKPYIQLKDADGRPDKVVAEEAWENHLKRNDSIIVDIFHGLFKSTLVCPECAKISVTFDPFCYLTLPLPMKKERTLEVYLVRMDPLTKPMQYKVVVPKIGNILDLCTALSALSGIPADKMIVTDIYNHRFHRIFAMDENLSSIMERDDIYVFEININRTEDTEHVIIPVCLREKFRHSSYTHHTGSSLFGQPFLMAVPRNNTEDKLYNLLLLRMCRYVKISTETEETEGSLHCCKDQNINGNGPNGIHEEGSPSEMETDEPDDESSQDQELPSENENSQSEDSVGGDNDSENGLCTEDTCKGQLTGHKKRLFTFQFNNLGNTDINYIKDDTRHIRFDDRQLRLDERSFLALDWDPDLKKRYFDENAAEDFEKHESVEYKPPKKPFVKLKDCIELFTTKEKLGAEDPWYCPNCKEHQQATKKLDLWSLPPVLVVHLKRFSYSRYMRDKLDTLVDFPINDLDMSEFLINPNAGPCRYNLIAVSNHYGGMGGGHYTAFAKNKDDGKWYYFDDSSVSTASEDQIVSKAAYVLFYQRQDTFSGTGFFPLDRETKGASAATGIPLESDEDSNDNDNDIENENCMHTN
# In short: as §1
# [10] = target: USP16 (UniProt Q9Y5T5)
# USP16, sequence (Q9Y5T5 whole entry, looked up): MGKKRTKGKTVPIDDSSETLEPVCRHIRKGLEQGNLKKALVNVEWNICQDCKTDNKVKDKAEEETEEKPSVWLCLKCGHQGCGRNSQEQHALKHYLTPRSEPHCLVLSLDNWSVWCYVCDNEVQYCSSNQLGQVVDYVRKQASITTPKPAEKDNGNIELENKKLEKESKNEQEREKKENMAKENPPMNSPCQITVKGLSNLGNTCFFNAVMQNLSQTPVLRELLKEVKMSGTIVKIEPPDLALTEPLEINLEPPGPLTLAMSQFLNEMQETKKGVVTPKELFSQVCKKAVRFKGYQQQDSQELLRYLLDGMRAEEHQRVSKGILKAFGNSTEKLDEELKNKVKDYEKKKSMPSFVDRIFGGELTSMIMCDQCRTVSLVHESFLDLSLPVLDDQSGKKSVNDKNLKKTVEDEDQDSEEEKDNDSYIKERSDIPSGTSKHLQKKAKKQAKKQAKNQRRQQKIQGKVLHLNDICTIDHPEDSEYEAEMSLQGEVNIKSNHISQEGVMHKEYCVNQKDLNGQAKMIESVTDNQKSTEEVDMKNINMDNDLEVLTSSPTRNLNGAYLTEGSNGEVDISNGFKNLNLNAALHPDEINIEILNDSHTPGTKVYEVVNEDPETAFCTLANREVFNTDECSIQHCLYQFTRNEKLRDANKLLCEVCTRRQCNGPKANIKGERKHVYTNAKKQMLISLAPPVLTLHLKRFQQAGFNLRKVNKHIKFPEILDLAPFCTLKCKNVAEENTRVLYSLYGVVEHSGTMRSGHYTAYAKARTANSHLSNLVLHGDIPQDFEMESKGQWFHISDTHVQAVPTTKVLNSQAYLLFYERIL
# In short: as §1
structure (smiles),measurement,setting,value
O=C(CCl)NCCc1ccc(F)cc1,log2 ratio of Biotin-Ahx-Ub-VS probe labelling,[1],0.0481
same,log2 ratio of Biotin-Ahx-Ub-VS probe labelling,[2],-0.435
same,log2 ratio of Biotin-Ahx-Ub-VS probe labelling,[3],-0.0623
same,log2 ratio of Biotin-Ahx-Ub-VS probe labelling,[4],0.0236
same,log2 ratio of Biotin-Ahx-Ub-VS probe labelling,[5],-1.09 (active)
same,log2 ratio of Biotin-Ahx-Ub-VS probe labelling,[6],0.132
same,log2 ratio of Biotin-Ahx-Ub-VS probe labelling,[7],-0.0307
same,log2 ratio of Biotin-Ahx-Ub-VS probe labelling,[8],-0.0913
same,log2 ratio of Biotin-Ahx-Ub-VS probe labelling,[9],-0.0724
same,log2 ratio of Biotin-Ahx-Ub-VS probe labelling,[10],0.107
